Our source for the Potency values is PubChem BioAssay (NCATS).

The nature of assay [1]: qHTS of pediatric cancer cell lines to identify multiple opportunities for drug repurposing: Primary screen for TC32 cells (AID 1347089). Further: nearly all actives have a fitted effect of over 60% in size. Summed up: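 A viability screen of TC32 cells was run over 48 h, with primary MIPE doses spanning 0.78 nM–46 µM and NPC doses 0.59 nM–46 µM. ATP luminescence (CellTiter-Glo) served as the read-out.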
On the technique in general: In qHTS, concentration-response curves come from the screen itself.

A short description of assay [2]: qHTS of pediatric cancer cell lines to identify multiple opportunities for drug repurposing: Primary screen for DAOY cells (AID 1347090). Further: series mostly up to about 46 µM; nearly all actives have a fitted effect of over 55% in size. Summed up:
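Viability measured as metabolically active cells via CellTiter-Glo luminescence following 48 hours of compound exposure, 11-point dilutions in confirmatory testing. 500-1,000 cells/well plated 5 hours before dosing; controls were DMSO and 2.3 µM bortezomib.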

A short description of assay [3]: qHTS of pediatric cancer cell lines to identify multiple opportunities for drug repurposing: Primary screen for A673 cells (AID 1347092). Further: nearly all actives have a fitted effect of over 45% in size. Further: potency means the concentration at half of the fitted maximal effect. The gist of the method: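 Titration-based qHTS on A673 cells: MIPE compounds spanned 11 points (0.78 nM to 46 µM final), NPC compounds 8 points (0.59 nM to 46 µM final). Viability after 48 h was measured by ATP luminescence.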

Assay [4] in a line: qHTS of pediatric cancer cell lines to identify multiple opportunities for drug repurposing: Primary screen for BT-37 cells (AID 1347094). Further: series mostly up to about 57 µM. The gist of the method: (§1)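 500-1,000 cells/well; 5 h pre-incubation 37 °C/5% CO2; compound pinned; 48 h; CellTiter-Glo, 15 min RT; luminescence. MIPE 11-pt from 0.78 nM, NPC 8-pt from 0.59 nM final. Bortezomib 2.3 µM final as positive control.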

Assay [5] is described as follows: qHTS of pediatric cancer cell lines to identify multiple opportunities for drug repurposing: Primary screen for U-2 OS cells (AID 1347096). Further: nearly all actives have a fitted effect of over 50% in size. The gist of the method:
(§2)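 Viability after 48 h compound treatment at 37C, 500-1,000 cells/well, read as ATP luminescence with CellTiter-Glo. Primary screens used 11-point (MIPE, 0.78 nM-46 µM) or 8-point (NPC, 0.59 nM-46 µM) final concentrations; follow-up screens used 11-point dilutions.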

A short description of assay [6]: qHTS of pediatric cancer cell lines to identify multiple opportunities for drug repurposing: Primary screen for Saos-2 cells (AID 1347097). Further: nearly all actives have a fitted effect of over 40% in size. Further: potency means the concentration at half of the fitted maximal effect. The gist of the method:
as §1

The nature of assay [7]: qHTS of pediatric cancer cell lines to identify multiple opportunities for drug repurposing: Primary screen for SK-N-SH cells (AID 1347098). Further: nearly all actives have a fitted effect of over 65% in size. Further: potency means the concentration at half of the fitted maximal effect. Summed up: (§3)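 Cells (500-1,000/well) rested 5 h, then received compounds for 48 h; metabolically active cells were measured by CellTiter-Glo luminescence. Final concentrations spanned up to 46 µM (MIPE, 11-point) or 0.59 nM-46 µM (NPC, 8-point) in primary screens, 11-point in follow-ups.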

Assay [8] can be described thus: qHTS of pediatric cancer cell lines to identify multiple opportunities for drug repurposing: Primary screen for NB1643 cells (AID 1347099). Further: nearly all actives have a fitted effect of over 50% in size. Summed up: as §1
Assay [9] is described as follows: qHTS of pediatric cancer cell lines to identify multiple opportunities for drug repurposing: Primary screen for LAN-5 cells (AID 1347100). Further: potency means the concentration at half of the fitted maximal effect. The gist of the method:
as §2

Assay [10] can be described thus: qHTS of pediatric cancer cell lines to identify multiple opportunities for drug repurposing: Primary screen for Rh18 cells (AID 1347102). Further: nearly all actives have a fitted effect of over 65% in size. The gist of the method:
as §2

Assay [11] is described as follows: qHTS of pediatric cancer cell lines to identify multiple opportunities for drug repurposing: Primary screen for OHS-50 cells (AID 1347103). Further: nearly all actives have a fitted effect of over 40% in size. Further: potency means the concentration at half of the fitted maximal effect. Summed up: as §3
Assay [12] in a line: qHTS of pediatric cancer cell lines to identify multiple opportunities for drug repurposing: Primary screen for RD cells (AID 1347104). Further: nearly all actives have a fitted effect of over 55% in size. Further: potency means the concentration at half of the fitted maximal effect. The gist of the method:
as §1

Assay [13] in a line: qHTS of pediatric cancer cell lines to identify multiple opportunities for drug repurposing: Primary screen for SK-N-MC cells (AID 1347093). Further: potency means the concentration at half of the fitted maximal effect. Summed up: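 Metabolically active cells were quantified by ATP-dependent luminescence (CellTiter-Glo, 15 min at room temperature) following 48 h treatment. Cells had been plated at 500-1,000 per well and settled for 5 h beforehand.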
Assay [14] in a line: qHTS of pediatric cancer cell lines to identify multiple opportunities for drug repurposing: Primary screen for NB-EBc1 cells (AID 1347095). Summed up:
as §1

Assay [15] can be described thus: qHTS of pediatric cancer cell lines to identify multiple opportunities for drug repurposing: Primary screen for BT-12 cells (AID 1347101). Further: nearly all actives have a fitted effect of over 25% in size. The gist of the method: as §3

Results filed as inconclusive are left out. Activity calls are given as the source filed them. The call rests on the fitted dose curve; in most records, active means well fitted curve in the direction sought with a large enough effect; inconclusive means small, poorly fitted or top-dose-only effect, or another doubt; inactive means no such curve, though single readings can be large; an effect the other way counts as inactive or inconclusive.

Turning to `O=S(c1cc(Cl)cc(Cl)c1O)c1cc(Cl)cc(Cl)c1O`, the Potency result in [1], in assay [2], in assay [3], in [4], in assay [5] and in [7] was “inactive” throughout. Also, the Potency entry in assay [8], in assay [9], in [10], in assay [11] and in [12] was “inactive” in each case. Besides, the Potency in assay [6] is 16.8 µM (active).

For the compound `Cc1c(-c2ccccc2)oc2c(C(=O)OCCN3CCCCC3)cccc2c1=O`, the Potency result in [1], in assay [2], in assay [3], in assay [4], in assay [5] and in assay [6] was “inactive” throughout. Further, the Potency result in assay [7], in [8], in assay [9], in assay [10], in assay [11] and in assay [12] was “inactive” throughout.

In the case of `Nc1nc(-c2ccccc2)c(Br)c(=O)[nH]1`, the Potency entry in assay [1], in assay [2], in assay [3], in assay [13], in [14] and in assay [5] was “inactive” in each case. For the same compound, the Potency result in assay [6], in assay [9], in assay [15], in assay [10], in assay [11] and in [12] was “inactive” throughout.

Take `CCOc1ccc(NC(C)=O)cc1`: the Potency entry in [1], in [2], in [3], in assay [13], in assay [4] and in [5] was “inactive” throughout. Further, the Potency entry in assay [6], in [7], in assay [8], in assay [9], in assay [15] and in assay [10] was “inactive” each time. In addition, the Potency result in assay [11] and in assay [12] was “inactive” throughout.

Take `CCN(CC)CCOC(=O)C1(c2ccccc2)CCCC1`: the Potency entry in [1], in [2], in assay [3], in [4], in assay [14] and in assay [5] was “inactive” throughout. The Potency entry in assay [6], in [7], in assay [9], in assay [15], in assay [10] and in assay [11] was “inactive” in each case. In addition, in [12], the Potency entry is “inactive”.

As for `O=C(c1ccc(F)cc1)C1CCN(CCn2c(=S)[nH]c3ccccc3c2=O)CC1`, the Potency result in [1], in [2], in assay [13], in assay [14], in assay [5] and in assay [6] was “inactive” throughout. For the same compound, the Potency entry in assay [9] and in assay [10] was “inactive” in each case. The Potency in [3] is 16.8 µM (active).

As to `COc1cc(C(=S)N2CCOCC2)ccc1O`, the Potency entry in assay [1], in assay [2], in assay [3], in [13], in assay [4] and in assay [14] was “inactive” in each case. For the same compound, the Potency result in [5], in assay [9], in assay [15], in assay [10], in [11] and in assay [12] was “inactive” in each case.

Turning to `Cl/C(=C\n1cncn1)c1ccc(Cl)cc1Cl`, the Potency result in [1], in assay [2], in [3], in assay [13], in [14] and in assay [5] was “inactive” throughout. Also, the Potency entry in assay [7], in assay [9], in assay [15], in assay [10], in [11] and in assay [12] was “inactive” throughout.

Turning to `CN1CCN(CCC(=O)N2c3ccccc3Sc3ccc(C(F)(F)F)cc32)CC1`, the Potency entry in assay [1], in [2] and in assay [5] was “inactive” each time. For the same compound, the Potency in [13] was 29.9 µM (active); in assay [7], 9.7 µM (active); in [9], 26.6 µM (active); in assay [11] it was 17.4 µM (active); in assay [12], 23.7 µM (active).

`CCc1nn(CCCN2CCN(c3cccc(Cl)c3)CC2)c(=O)n1CCOc1ccccc1`: the Potency entry in assay [1], in assay [14], in assay [8], in assay [10] and in assay [12] was “inactive” each time.

`CC(C)[N+](C)(C)CC(O)COc1cccc2ccccc12` (stereo not drawn): the Potency entry in assay [1], in assay [2], in assay [4], in assay [14], in [5] and in assay [6] was “inactive” throughout. Further, the Potency result in [7], in [8], in [9], in assay [10] and in [12] was “inactive” each time.

Consider `CCCCCCCCCCC[C@@H](C[C@@H]1OC(=O)[C@H]1CCCCCC)OC(=O)[C@H](CC(C)C)NC=O`, for which the Potency entry in assay [1], in assay [2], in assay [5], in assay [7], in assay [8] and in assay [9] was “inactive” throughout. Besides, the Potency entry in [15] and in assay [10] was “inactive” throughout.
